This is a sample that favours compounds with a hit; in the whole collection about 18% have one here.
RORgamma inh: qHTS for inhibitors of ROR gamma transcriptional activity. actives 5.4% (n = 310,000). Potency, µM (series often up to 53.6 µM), inactives show at the highest dose activity change, negative = inhibition, usual class: inhibitors. Drosophila S2 Gal4-RORgamma UAS-luciferase reporter, 20 h. Nuclear receptor ROR-gamma (Mus musculus), P51450; further: potency means the concentration at half of the fitted maximal effect; nearly all actives have a fitted effect of over 60% in size
Target sequence (P51450 whole entry, looked up, the tested form may be a part): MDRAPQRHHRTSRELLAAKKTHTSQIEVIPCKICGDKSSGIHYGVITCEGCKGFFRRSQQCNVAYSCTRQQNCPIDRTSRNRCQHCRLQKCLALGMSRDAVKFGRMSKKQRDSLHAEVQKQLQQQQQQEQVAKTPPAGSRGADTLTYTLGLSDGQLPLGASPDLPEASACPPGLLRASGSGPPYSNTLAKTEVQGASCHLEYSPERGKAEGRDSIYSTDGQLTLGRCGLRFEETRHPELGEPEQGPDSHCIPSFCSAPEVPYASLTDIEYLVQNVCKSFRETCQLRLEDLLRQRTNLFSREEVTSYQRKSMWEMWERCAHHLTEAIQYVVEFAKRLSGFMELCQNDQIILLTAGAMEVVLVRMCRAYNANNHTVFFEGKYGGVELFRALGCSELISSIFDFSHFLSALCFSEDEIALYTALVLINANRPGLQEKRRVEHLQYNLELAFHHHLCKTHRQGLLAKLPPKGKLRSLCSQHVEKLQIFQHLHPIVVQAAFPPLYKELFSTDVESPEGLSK
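Drosophila S2 cells stably expressing Gal4-DBD/mouse RORγ fusion under metallothionein promoter plus UAS-luciferase; compound 1 h, then 700 uM CuSO4 induction for 20 h at ambient temperature; inhibition read as reduced luminescence.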
IL1B secr inh: qHTS for Inhibitors of Inflammasome Signaling: IL-1-beta AlphaLISA Primary Screen; actives 4.7% (n = 360,000); THP-1 LPS/ATP IL-1B secretion, AlphaLISA, 16 h; active compounds read low; activity change, % at 57.5 µM; in the data active means activity change below about -50%; inconclusive means mostly about -30% to -49%
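Secreted IL-1B measured by AlphaLISA bead assay after 16 h compound exposure of THP-1 cells; compounds (final up to 57.5 uM) added 1 h before LPS (250 ng/mL) and ATP (1.25 mM) stimulation; lower signal means less secretion.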
DT40 TDP1 CPT: qHTS for Inhibitors of human tyrosyl-DNA phosphodiesterase 1 (TDP1): qHTS in cells in presence of CPT; chicken DT40 Tdp1-/-;hTDP1 cells + 20 nM CPT, ATP luminescence, 48 h; Potency, µM (doses to about 46.2 µM), for inactives: at the highest dose activity change, negative = growth inhibition, usual class: inhibitors; actives 12% (n = 420,000); AID 686979, 2013; further: potency means the concentration at half of the fitted maximal effect; nearly all actives have a fitted effect of over 55% in size
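Chicken DT40 Tdp1-/- cells stably complemented with human TDP1 were seeded at 400 cells/well in medium containing 20 nM camptothecin, exposed to pin-transferred compounds, and grown at 37 °C for at least 48 hr. Viability was read as ATP luminescence.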
LDHA inh: qHTS assay for inhibitors of human lactate dehydrogenase. L-lactate dehydrogenase A chain (Homo sapiens), P00338. purified LDHA, NADH/diaphorase-resazurin fluorescence; active compounds read low. activity change, % (values are at about 110 or 230 µM). actives 0.15% (n = 480,000). AID 1347041, 2019; in the data active means activity change below about -30%; inconclusive means mostly about -25% to -30%;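 further: plate controls were DMSO wells for no effect and wells without enzyme for full effect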
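Resorufin fluorescence (ex540/em590), read at 0 and 20 min after diaphorase/resazurin addition, reports the NADH left after a 5 min room-temperature reaction of 2 nM human LDH5 with 0.06 mM NADH and 0.2 mM pyruvate.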
VP16 counter: VP16 counterscreen qHTS for inhibitors of ROR gamma transcriptional activity; Drosophila S2 Gal4-VP16 UAS-luciferase, luminescence, 20 h; Potency, µM (top dose mostly 53.6 µM), inactives show at the top dose activity, negative = inhibition, actives largely listed as inhibitors; actives 3.5% (n = 310,000); AID 2546, 2010;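 further: Gal4-VP16 expression switched on by copper sulfate through the metallothionein promoter; potency means the concentration at half of the fitted maximal effect; nearly all actives have a fitted effect of over 50% in size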
DT40 TDP1 no CPT: qHTS for Inhibitors of human tyrosyl-DNA phosphodiesterase 1 (TDP1): qHTS in cells in absence of CPT. DT40 Tdp1-/- hTDP1 cells, no CPT, ATP luminescence, 48 h. Potency, µM (highest dose often 46.2 µM), without a hit: at the top dose activity change, negative = growth inhibition, hits mostly inhibitors. actives 15% (n = 420,000). AID 686978, 2013; further: potency means the concentration at half of the fitted maximal effect; nearly all actives have a fitted effect of over 55% in size
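Readout: luminescence from CellTiter-Glo after 30 min in the dark at RT. Cells: DT40 Tdp1-/- with stable hTDP1, 400/well. Exposure: compounds alone, ≥48 hr, 37 °C.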
* marks the source's active call; other numbers are inactive results; u = inconclusive; x = no result shown; ! = a repeat was not active. Unless noted, the call rests on the fitted dose curve; in most records, active means well fitted curve in the direction sought with a large enough effect; inconclusive means small, poorly fitted or top-dose-only effect, or another doubt; inactive means no such curve, though single readings can be large; an effect the other way counts as inactive or inconclusive. Unless noted, on the % scale 0 is the no-effect control and ±100 the full control effect.

SMILES | RORgamma inh | IL1B secr inh | DT40 TDP1 CPT | LDHA inh | VP16 counter | DT40 TDP1 no CPT
O=C(c1ccc(NS(=O)(=O)c2ccccc2)cc1)N1CCN(Cc2ccc3c(c2)OCO3)CC1 | 40% | -9 | u | -7 | 1% | u
CCOc1ccc(CN(C)C(=O)c2nn(Cc3ccccc3)c(=O)c3ccccc23)cc1OC | x | x | x | -2 | x | x
Cc1cnc2c(S(=O)(=O)NC3CCN(S(C)(=O)=O)CC3)cccc2c1 | x | x | x | 17 | x | x
COc1ccccc1-c1cc(=O)c2c(O)ccc([N+](=O)[O-])c2o1 | 9% | 14 | 3.7µM* | -4 | 2% | 5.2µM*
COc1cccc(CNCc2cccc3[nH]ccc23)c1 | x | x | x | -17 | x | x
CCc1ccc(CNC(=O)c2ccc(NC(=O)N3CC(C)Sc4ccccc43)cc2)cc1 (stereo unspecified) | x | x | 10µM* | 5 | x | 9.2µM*
COc1ccccc1CC(=O)Nc1nc(-c2ccc(F)c(F)c2)cs1 | u | u | u | -6 | 4% | u
C/C(=N\NC(=S)NCC(C)(C)C)c1cc(F)cc(F)c1O | 2.8µM* | -110* | 15µM* | -3 | 4µM* | 15µM*
CC1(C)CC(C(CC(=O)O)Cc2ccccc2)CCO1 (stereo unspecified) | x | x | x | 2 | x | x
COc1ccc(N2CCN(C(=O)c3cc4c(C)nc5ccccc5c4o3)CC2)cc1 | 18% | 0 | 16µM* | 1 | -4% | 9.2µM*
Cc1ccc(S(=O)(=O)CCC(=O)Nc2ccc(OC(F)(F)F)cc2)cc1 | x | x | 21µM* | 2 | x | u
CCOC(=O)C1=C(c2ccccc2)N=c2s/c(=C\c3cccc(O)c3)c(=O)n2C1c1cccs1 (stereo unspecified) | 33% | -75* | u | -4 | -26% | 26µM*
O=C(CCN(Cc1cccs1)CC1CCCO1)Nc1cccc2ccccc12 (stereo unspecified) | x | x | x | 8 | x | x
CCN1CCN(S(=O)(=O)c2ccc(Cl)c(C(=O)N(CC(C)C)C3CCS(=O)(=O)C3)c2)CC1 (stereo unspecified) | x | -9 | -28% | -5 | x | -11%
Cc1ccc(S(=O)(=O)Nc2ccc3c(c2)C(=O)N([C@H](C)CO)C[C@H](C)[C@@H](CN(C)C(=O)NC2CCCCC2)OCCCC[C@@H](C)O3)cc1 | x | -9 | 21µM* | 1 | x | 13µM*
O=Cc1c(-c2ccccc2)cc2oc3ccccc3cc1-2 | 0% | 4 | u | -5 | -2% | 13µM*
Cc1cccc(C(=O)NCCc2c[nH]c3ccc(Cl)cc23)c1 | x | x | x | 7 | x | x
O=Cc1c(Sc2ccccc2)nc2ccccn2c1=O | -11% | -114* | u | -3 | -10% | 16µM*
O=C(CCN1C(=O)/C(=C/c2ccccc2)SC1=S)N[C@@H](CO)Cc1ccccc1 | -32% | -61* | 18µM* | -2 | -6% | 10µM*
Cc1ccnc(NCc2ccc(Cl)cc2)c1 | -4% | -58* | u | -1 | -5% | u
O=C(COc1ccc(Cl)cc1Cl)OCC(=O)c1ccc(Br)cc1 | x | x | x | -6 | x | x
C=CCn1c(C)c(C(C)=O)c(N2CCCC2)nc1=S | -19% | 43 | u | 4 | 2% | -19%
Cc1cc(Nc2cccc(O)c2)c2ccccc2n1 | 11% | x | x | x | -3% | x
COc1ccccc1CCNC(=O)CSc1ccccc1C(=O)OCC(=O)C(C)(C)C | x | x | x | 7 | x | x
Cc1ccccc1CS(=O)Cc1ccc(F)cc1Cl (stereo unspecified) | x | x | x | -7 | x | x
SMILES | RORgamma inh | IL1B secr inh | DT40 TDP1 CPT | LDHA inh | VP16 counter | DT40 TDP1 no CPT
C=CCN(CCC(=O)NC(=O)NC)Cc1ccccc1 | x | x | x | 3 | x | x
O=C(CCCn1ccc2cc(S(=O)(=O)N3CCCC3)ccc21)NCc1ccco1 | x | x | x | -9 | x | x
COc1ccc(NCc2nnc(SCC#N)n2-c2ccccc2OC)cc1 | 27% | -8 | u | 17 | -9% | 16µM*
CCOC(=O)C1(Cc2cccc(OC)c2)CCN(Cc2cccnc2)CC1 | 11µM* | 11 | u | -8 | -18% | 29µM*
CCCn1c(-n2nc(C)cc2C)nc2c1c(=O)n(CCN1CCOCC1)c(=O)n2C | x | x | x | 5 | x | x
CN(CCc1ccccc1)C(CCc1ccccc1)C(=O)Nc1ccc2c(c1)OCCO2 (stereo unspecified) | x | 11 | u | -1 | x | u
CCOC(=O)CN(C)C(=O)CCc1nnc(-c2ccsc2)o1 | 14µM* | 23 | -22% | -4 | u | -3%
Cc1cccn2c(=O)c3cc(C(=O)NC4CCCCC4)n(C)c3nc12 | -3% | -6 | 4.6µM* | 0 | 4% | 3.3µM*
N/C(Cc1ccc([N+](=O)[O-])cc1)=N\OC(=O)c1ccccc1Br | u | u | u | -3 | 11µM* | u
CC(Sc1nc2ccccc2c(=O)n1CC1CCCO1)C(=O)N(C)c1ccccc1 (stereo unspecified) | x | -3 | 21µM* | -8 | x | 5.8µM*
CC(C)(C)c1csc(NC(=O)c2ccc3nccnc3c2)n1 | 45% | 0 | 16µM* | -2 | -13% | 18µM*
O=C(c1c(F)cccc1F)N1CCC(CN2CCOCC2)CC1 | x | x | x | -20 | x | x
Clc1ccccc1NN(Cc1ccccn1)c1ccccc1Cl | x | 50 | u | 1 | x | 23µM*
COc1cc(CNc2ncnc3c2ncn3[C@H]2CN(Cc3cccc(C(F)(F)F)c3)C[C@@H](COC(C)=O)O2)cc(OC)c1OC | x | 0 | u | -6 | x | u
Cc1ccc(CCNC(=O)c2ccc3nc(N4CCC(C)CC4)sc3c2)cc1 | x | x | u | -11 | x | u
Cc1cc(Nc2ccc(F)cc2F)nc(-n2nc(C)cc2C)n1 | x | x | 2.9µM* | -7 | x | 4.6µM*
CC(=O)N1CCc2c(sc(NC(=O)c3ccc([N+](=O)[O-])o3)c2C(N)=O)C1 | x | -80* | 3.7µM* | 2 | x | 7.3µM*

High-throughput results (PubChem BioAssay)
